# Reference: PubChem BioAssay AID1159580 (chemical genetic matrix, 2015)
# The campaign covered roughly 5,500 compounds. About 2,000 (36%) were called active. About 18% were inconclusive and are not listed. Some of the results follow. A number with no mark means an inactive call. No stated cut-off is given here; in the data, active means normalized growth mostly below about 0.91 (no sharp cut-off); inconclusive means no clear call, values can overlap the other calls; inactive means mostly above about 0.92.
# Assay: chemical genetic growth profiling, strain panel (AID 1159580);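 further: tested at 20 µM; growth read once vehicle control cultures reached saturation at 30 °C; 1 = growth at the plate median or of vehicle wells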
# Settings: growth OD
structure (smiles),measurement,setting,value
O=c1c(-c2ccccc2)coc2cc(O)cc(O)c12,normalized growth,"S. cerevisiae deletion strains, locus YJL187C, strain SWE1, stronger effect = lower value",0.992
same,normalized growth,"S. cerevisiae deletion strains, locus YJR043C, strain POL32, stronger effect = lower value",0.709 (active)
same,normalized growth,"S. cerevisiae deletion strains, locus YJR075W, strain HOC1, stronger effect = lower value",0.884
same,normalized growth,"S. cerevisiae deletion strains, locus YKL009W, strain mrt4, stronger effect = lower value",0.859 (active)
same,normalized growth,"S. cerevisiae deletion strains, locus YKL068W, stronger effect = lower value",0.951
same,normalized growth,"S. cerevisiae deletion strains, locus YKL085W, strain MDH1 (second series), stronger effect = lower value",0.799 (active)
same,normalized growth,"S. cerevisiae deletion strains, locus YKL085W, strain MDH1, stronger effect = lower value",0.799 (active)
same,normalized growth,"S. cerevisiae deletion strains, locus YKL160W, strain elf1, stronger effect = lower value",0.974
same,normalized growth,"S. cerevisiae deletion strains, locus YKL190W, strain CNB1, stronger effect = lower value",0.929
same,normalized growth,"S. cerevisiae deletion strains, locus YKR001C, strain vps1, stronger effect = lower value",0.567 (active)
same,normalized growth,"S. cerevisiae deletion strains, locus YKR026C, strain gcn3, stronger effect = lower value",1
same,normalized growth,"S. cerevisiae deletion strains, locus YKR091W, strain srl3, stronger effect = lower value",1.01
same,normalized growth,"S. cerevisiae deletion strains, locus YLL001W, strain dnm1, stronger effect = lower value",0.965
same,normalized growth,"S. cerevisiae deletion strains, locus YLL026W, stronger effect = lower value",1
same,normalized growth,"S. cerevisiae deletion strains, locus YLL041C, strain sdh2, stronger effect = lower value",1.01
same,normalized growth,"S. cerevisiae deletion strains, locus YLR027C, strain aat2, stronger effect = lower value",1
same,normalized growth,"S. cerevisiae deletion strains, locus YLR039C, strain RIC1, stronger effect = lower value",0.506 (active)
same,normalized growth,"S. cerevisiae deletion strains, locus YLR058C, strain SHM2, stronger effect = lower value",0.311 (active)
same,normalized growth,"S. cerevisiae deletion strains, locus YLR102C, strain apc9, stronger effect = lower value",0.953
same,normalized growth,"S. cerevisiae deletion strains, locus YLR221C, strain rsa3, stronger effect = lower value",0.923
same,normalized growth,"S. cerevisiae deletion strains, locus YLR258W, strain gsy2, stronger effect = lower value",0.982
same,normalized growth,"S. cerevisiae deletion strains, locus YLR262C, strain YPT6 (second series), stronger effect = lower value",0.915
same,normalized growth,"S. cerevisiae deletion strains, locus YLR262C, strain YPT6, stronger effect = lower value",0.606
same,normalized growth,"S. cerevisiae deletion strains, locus YLR268W, strain sec22, stronger effect = lower value",0.789 (active)
same,normalized growth,"S. cerevisiae deletion strains, locus YLR320W, strain mms22, stronger effect = lower value",0.98
same,normalized growth,"S. cerevisiae deletion strains, locus YLR342W, strain FKS1, stronger effect = lower value",0.976
same,normalized growth,"S. cerevisiae deletion strains, locus YLR357W, strain rsc2, stronger effect = lower value",0.881
same,normalized growth,"S. cerevisiae deletion strains, locus YLR370C, strain arc18, stronger effect = lower value",1.01
same,normalized growth,"S. cerevisiae deletion strains, locus YLR371W, strain rom2, stronger effect = lower value",0.715 (active)
same,normalized growth,"S. cerevisiae deletion strains, locus YLR384C, strain iki3, stronger effect = lower value",1.02
same,normalized growth,"S. cerevisiae deletion strains, locus YLR418C, strain cdc73, stronger effect = lower value",0.534 (active)
same,normalized growth,"S. cerevisiae deletion strains, locus YML016C, strain PPZ1, stronger effect = lower value",0.829 (active)
same,normalized growth,"S. cerevisiae deletion strains, locus YML032C, strain rad52, stronger effect = lower value",0.746 (active)
same,normalized growth,"S. cerevisiae deletion strains, locus YML120C, strain ndi1, stronger effect = lower value",0.963
same,normalized growth,"S. cerevisiae deletion strains, locus YML124C, strain tub3, stronger effect = lower value",0.885 (active)
same,normalized growth,"S. cerevisiae deletion strains, locus YMR058W, strain fet3, stronger effect = lower value",0.682 (active)
same,normalized growth,"S. cerevisiae deletion strains, locus YMR078C, strain ctf18, stronger effect = lower value",0.964
same,normalized growth,"S. cerevisiae deletion strains, locus YMR125W, strain sto1, stronger effect = lower value",0.997
same,normalized growth,"S. cerevisiae deletion strains, locus YMR129W, stronger effect = lower value",1.02
same,normalized growth,"S. cerevisiae deletion strains, locus YMR205C, strain PFK2, stronger effect = lower value",1.02
same,normalized growth,"S. cerevisiae deletion strains, locus YMR223W, strain ubp8, stronger effect = lower value",0.783 (active)
same,normalized growth,"S. cerevisiae deletion strains, locus YMR231W, strain pep5, stronger effect = lower value",1
same,normalized growth,"S. cerevisiae deletion strains, locus YMR263W, strain SAP30, stronger effect = lower value",0.774 (active)
same,normalized growth,"S. cerevisiae deletion strains, locus YMR307W, strain GAS1, stronger effect = lower value",0.57 (active)
same,normalized growth,"S. cerevisiae deletion strains, locus YNL067W, strain RPL9B, stronger effect = lower value",0.842 (active)
same,normalized growth,"S. cerevisiae deletion strains, locus YNL071W, strain lat1, stronger effect = lower value",1.01
same,normalized growth,"S. cerevisiae deletion strains, locus YNL209W, strain ssb2, stronger effect = lower value",0.936
same,normalized growth,"S. cerevisiae deletion strains, locus YNL233W, strain BNI4, stronger effect = lower value",0.792 (active)
same,normalized growth,"S. cerevisiae deletion strains, locus YNL248C, strain rpa49, stronger effect = lower value",0.989
same,normalized growth,"S. cerevisiae deletion strains, locus YNL250W, strain rad50, stronger effect = lower value",0.824 (active)
same,normalized growth,"S. cerevisiae deletion strains, locus YNL271C, strain bni1, stronger effect = lower value",0.646 (active)
same,normalized growth,"S. cerevisiae deletion strains, locus YNL298W, strain CLA4, stronger effect = lower value",0.766 (active)
same,normalized growth,"S. cerevisiae deletion strains, locus YNL307C, strain MCK1, stronger effect = lower value",0.714 (active)
same,normalized growth,"S. cerevisiae deletion strains, locus YNL322C, strain KRE1 (second series), stronger effect = lower value",1.01
same,normalized growth,"S. cerevisiae deletion strains, locus YNR049C, strain mso1, stronger effect = lower value",1.01
same,normalized growth,"S. cerevisiae deletion strains, locus YNR052C, strain pop2, stronger effect = lower value",0.65 (active)
same,normalized growth,"S. cerevisiae deletion strains, locus YOL012C, strain htz1",0.305
same,normalized growth,"S. cerevisiae deletion strains, locus YOL147C, strain pex11, stronger effect = lower value",0.588 (active)
same,normalized growth,"S. cerevisiae deletion strains, locus YOR001W, strain rrp6, stronger effect = lower value",0.964
same,normalized growth,"S. cerevisiae deletion strains, locus YOR061W, strain CKA2, stronger effect = lower value",0.869 (active)
same,normalized growth,"S. cerevisiae deletion strains, locus YOR069W, strain VPS5, stronger effect = lower value",0.848 (active)
same,normalized growth,"S. cerevisiae deletion strains, locus YOR070C, strain gyp1, stronger effect = lower value",1.01
same,normalized growth,"S. cerevisiae deletion strains, locus YOR080W, strain dia2, stronger effect = lower value",1
same,normalized growth,"S. cerevisiae deletion strains, locus YOR083W, strain WHI5, stronger effect = lower value",0.938
same,normalized growth,"S. cerevisiae deletion strains, locus YOR106W, strain vam3, stronger effect = lower value",0.924
same,normalized growth,"S. cerevisiae deletion strains, locus YOR136W, strain idh2, stronger effect = lower value",0.905 (active)
same,normalized growth,"S. cerevisiae deletion strains, locus YOR144C, strain elg1, stronger effect = lower value",0.686 (active)
same,normalized growth,"S. cerevisiae deletion strains, locus YOR184W, strain ser1, stronger effect = lower value",0.669 (active)
same,normalized growth,"S. cerevisiae deletion strains, locus YOR265W, strain rbl2, stronger effect = lower value",1.01
same,normalized growth,"S. cerevisiae deletion strains, locus YOR270C, strain vph1, stronger effect = lower value",0.912
same,normalized growth,"S. cerevisiae deletion strains, locus YOR290C, strain snf2, stronger effect = lower value",0.886
same,normalized growth,"S. cerevisiae deletion strains, locus YOR316C, strain cot1, stronger effect = lower value",0.979
same,normalized growth,"S. cerevisiae deletion strains, locus YPL051W, strain arl3, stronger effect = lower value",0.947
same,normalized growth,"S. cerevisiae deletion strains, locus YPL055C, strain LGE1, stronger effect = lower value",0.744 (active)
same,normalized growth,"S. cerevisiae deletion strains, locus YPL078C, strain atp4, stronger effect = lower value",0.967
same,normalized growth,"S. cerevisiae deletion strains, locus YPL106C, strain sse1, stronger effect = lower value",1.03
same,normalized growth,"S. cerevisiae deletion strains, locus YPL240C, strain hsp82, stronger effect = lower value",0.996
same,normalized growth,"S. cerevisiae deletion strains, locus YPL241C, strain CIN2, stronger effect = lower value",0.911 (active)
same,normalized growth,"S. cerevisiae deletion strains, locus YPR119W, strain clb2, stronger effect = lower value",0.992
same,normalized growth,"S. cerevisiae deletion strains, locus YPR141C, strain kar3, stronger effect = lower value",0.99
same,normalized growth,"S. cerevisiae deletion strains, locus YPR163C, strain tif3, stronger effect = lower value",0.643 (active)
same,normalized growth,"S. cerevisiae deletion strains, locus YPR167C, strain met16, stronger effect = lower value",0.815 (active)
same,normalized growth,"S. cerevisiae deletion strains, strain wtn01, stronger effect = lower value",0.767 (active)
same,normalized growth,"S. cerevisiae strains, strain wild type, stronger effect = lower value",0.772 (active)
